PMC10668032, “Altered binding affinity of SIX1-Q177R correlates with enhanced WNT5A and WNT pathway effector expression in Wilms tumor”
Whole data set: some 33,000 sequences, median “e-score” near -0.053, cut for the highest 2% near 0.38. For the sample, the highest values were picked, then their nearest neighbours and some sequences at random.

What follows are sequences tested against T1, SIX1 homeodomain (reference allele) (human, UniProt Q15475 108-198) (assay: universal protein binding microarray; Universal all-10-mer PBM (8x60K, AMADID 030236), 300 nM GST-tagged protein, Alexa Fluor 488 anti-GST; buffer, salt, pH and temperature not stated (as in Berger); high values mean tight binding). Conditions: protein: ivt; tags: N-terminal GST; dsDNA, one strand shown.
T1 sequence: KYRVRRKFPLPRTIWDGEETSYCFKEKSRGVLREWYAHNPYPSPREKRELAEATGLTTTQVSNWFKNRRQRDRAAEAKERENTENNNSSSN
In short: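 Duplicate protein binding microarrays (universal 'all 10-mer', 8×60K format) were incubated with GST-tagged homeodomains at 300 nM final concentration. Binding was quantified as 8-mer E-scores with the Universal PBM Analysis Suite.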

Row | Sequence | binding signal
1 | CTGATCGC | 0.191 ± 0.0397 E-score
2 | CAGGGCGA | 0.216 ± 0.0603 E-score
3 | CAATACGG | 0.178 ± 0.00369 E-score
4 | AGGGGATA | 0.425 ± 0.000834 E-score
5 | ACTATCTA | 0.154 ± 0.0178 E-score
6 | CGAGACGA | 0.156 ± 0.029 E-score
7 | ACGATATG | 0.417 ± 0.0227 E-score
8 | TATCTAGA | 0.189 ± 0.00564 E-score
9 | ATATGATC | 0.378 ± 0.0179 E-score
10 | ACCCCCTA | 0.258 ± 0.0368 E-score
11 | GGGTGATA | 0.4596 ± 0.00219 E-score
12 | CACCGGCA | 0.188 ± 0.0219 E-score
13 | ATCATACA | 0.306 ± 0.0152 E-score
14 | ACCCCGTA | 0.209 ± 0.0622 E-score
15 | GATACTTA | 0.401 ± 0.0667 E-score
16 | AGTATCTA | 0.347 ± 0.0371 E-score
17 | GACGACAC | 0.164 ± 0.00255 E-score
18 | GATCAAAC | 0.193 ± 0.0111 E-score
19 | AATATCGC | 0.299 ± 0.0725 E-score
20 | ACAGGGTA | 0.267 ± 0.0137 E-score
21 | CCTTGTGA | 0.164 ± 0.0725 E-score
22 | ATCGTTGC | 0.202 ± 0.04 E-score

Row | Sequence | binding signal
23 | GATACAAA | 0.252 ± 0.0232 E-score
24 | CATATGAG | 0.19 ± 0.0156 E-score
25 | CTAAGATA | 0.241 ± 0.105 E-score
26 | GATCGGAC | 0.248 ± 0.0437 E-score
27 | GTATATAA | 0.245 ± 0.0101 E-score
28 | AGGTGAGA | 0.159 ± 0.0138 E-score
29 | CAGATCAG | 0.353 ± 0.0153 E-score
30 | AGCGATCC | 0.356 ± 0.0223 E-score
31 | CTCGGATC | 0.396 ± 0.0127 E-score
32 | CGGATCTA | 0.318 ± 0.04 E-score
33 | ATCTACTC | 0.297 ± 0.0368 E-score
34 | ATACCTTG | 0.335 ± 0.0223 E-score
35 | ATCCCCGC | 0.326 ± 0.0778 E-score
36 | AAGGGATC | 0.377 ± 0.0133 E-score
37 | CAATCCGC | 0.29 ± 0.0084 E-score
38 | AGATATTA | 0.234 ± 0.119 E-score
39 | CCGCGATA | 0.4109 ± 0.00278 E-score
40 | GATTATCC | 0.329 ± 0.00414 E-score
41 | AGAGTGTA | 0.223 ± 0.0204 E-score
42 | ATCAGACC | 0.201 ± 0.00705 E-score
43 | CTGATACA | 0.404 ± 0.00574 E-score
44 | GCGTATCA | 0.481 ± 0.00534 E-score

Row | Sequence | binding signal
45 | AGATGATC | 0.38 ± 0.0348 E-score
46 | ACACGGGT | 0.23 ± 0.0432 E-score
47 | TAGTATAA | 0.199 ± 0.033 E-score
48 | TGGATCAA | 0.3057 ± 0.00301 E-score
49 | GACCGATA | 0.352 ± 0.0178 E-score
50 | ATACTCAG | 0.35 ± 0.0154 E-score
51 | GGTCGATA | 0.271 ± 0.00805 E-score
52 | ATGTGGTA | 0.151 ± 0.00476 E-score
53 | ATCACTGG | 0.215 ± 0.00955 E-score
54 | ACAATATC | 0.309 ± 0.0486 E-score
55 | AACCATCT | 0.154 ± 0.0503 E-score
56 | AGTATACA | 0.294 ± 0.0103 E-score
57 | GACACGGA | 0.196 ± 0.00735 E-score
58 | AATTGTAT | 0.162 ± 0.0456 E-score
59 | ACTCCATC | 0.162 ± 0.00629 E-score
60 | GGGGATGA | 0.267 ± 0.0256 E-score
61 | CGGTGTTA | 0.312 ± 0.0102 E-score
62 | CTTGTATA | 0.213 ± 0.0563 E-score
63 | AGATATGG | 0.335 ± 0.0142 E-score
64 | CGCCGATA | 0.376 ± 0.0145 E-score
65 | TGTATCAA | 0.41 ± 0.0207 E-score
66 | TAAGATCA | 0.293 ± 0.0543 E-score

Row | Sequence | binding signal
67 | GGCGGGTA | 0.228 ± 0.0067 E-score
68 | AATCGGGG | 0.181 ± 0.117 E-score
69 | CCTGATCC | 0.387 ± 0.0469 E-score
70 | CCCGGATA | 0.424 ± 0.0139 E-score
71 | AGATATCG | 0.434 ± 0.0383 E-score
72 | ACCGATGA | 0.17 ± 0.0208 E-score
73 | GTCAGATA | 0.273 ± 0.0192 E-score
74 | ACACCGTA | 0.344 ± 0.0258 E-score
75 | AACGGATT | 0.204 ± 0.0564 E-score
76 | CTGCGATA | 0.342 ± 0.0342 E-score
77 | CATGGATC | 0.307 ± 0.0322 E-score
78 | ATGTAATA | 0.208 ± 0.032 E-score
79 | AATCCCGA | 0.223 ± 0.0516 E-score
80 | ACGATCGG | 0.169 ± 0.0263 E-score
81 | ATGGTGTG | 0.183 ± 0.0828 E-score
82 | ATACTGAA | 0.173 ± 0.0413 E-score
83 | CCTATCAG | 0.326 ± 0.00869 E-score
84 | CAGTATCA | 0.465 ± 0.0101 E-score
85 | GAGACACC | 0.306 ± 0.032 E-score
86 | GGTATCCA | 0.464 ± 0.0172 E-score
